“And” between values parts separate entries of the source, which are not always exact repeats. Equal values may be shown once. For some assays here: Measured potencies and affinities stand elsewhere. The source made the active and inactive calls. Unless noted, the rule behind the calls is not given here.
Assays:
[1] = kinase inhibitors against Plasmodium liver-stage infection, cell-based, known kinase inhibitor set, luminescence, hepatoma host viability (AID 624392); conditions: Plasmodium liver stage in hepatoma cells, luciferase luminescence, concentration not given here; liver cell % of control: measured here: host liver cell viability; parasite % of control: stronger effect = lower value;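 note: infected cells incubated roughly two days before readout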
[2] = modulators of glucocorticoid suppression of NF-kB, cell-based, luciferase, IL-1B stimulus, dexamethasone (AID 624486); conditions: NF-kB luciferase reporter, IL-1B + dexamethasone, luminescence; percent of negative control (+Dex): actives lie on both sides, concentration not given here; z-score: measured here: IL-1B alone, no Dex;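 for percent of negative control (+Dex): 100% = mean signal of vehicle control wells on the plate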
[3] = target: Cellular tumor antigen p53 (Homo sapiens) (UniProt P04637); experiment: kinase inhibitors altering GFP-p53 stability in HPV16-positive cells, imaging, known kinase inhibitor set, EGFP/DsRed ratio (AID 1053116); conditions: stronger effect = higher value; EGFP object count: measured here: GFP-p53 positive objects count;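 note: cells exposed to compounds for 24 h at 37 °C before reading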
Sequence of Cellular tumor antigen p53 (Homo sapiens) (P04637 whole entry, looked up): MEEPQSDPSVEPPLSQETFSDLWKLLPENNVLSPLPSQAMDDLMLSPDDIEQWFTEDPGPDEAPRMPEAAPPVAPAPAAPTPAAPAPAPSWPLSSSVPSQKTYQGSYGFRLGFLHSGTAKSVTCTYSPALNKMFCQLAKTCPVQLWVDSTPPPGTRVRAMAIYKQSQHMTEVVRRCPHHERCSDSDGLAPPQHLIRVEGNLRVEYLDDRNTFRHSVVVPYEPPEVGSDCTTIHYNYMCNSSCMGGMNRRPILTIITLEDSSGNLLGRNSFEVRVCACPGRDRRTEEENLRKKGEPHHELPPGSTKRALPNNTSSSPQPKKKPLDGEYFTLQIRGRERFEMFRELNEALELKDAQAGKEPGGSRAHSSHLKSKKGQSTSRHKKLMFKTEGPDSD

[4] = IRF3 reporter activation in THP-1 macrophages, cell-based, PMA-stimulated THP-1, luminescence (AID 1053176); conditions: PMA-differentiated THP-1, IRF3 reporter luminescence; stronger effect = higher value
[5] = antimalarial activity against Dd2 strain (AID 2302;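 active = growth inhibition above 50% at the single 2 µM test dose, taken to imply half-maximal potency below 2 µM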;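 note: 0% = DMSO untreated growth and 100% = chloroquine plus artemisinin killed control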); conditions: P. falciparum Dd2 in RBCs, LDH growth readout, 72 h; at 2 µM; stronger effect = higher value
[6] = HepG2 cytotoxicity, primary screen, cytotoxicity control for P. falciparum antimalarial project, cell-based, ATP luminescence (AID 2303;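 active = inhibition above 50%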;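 note: 0% = DMSO wells and 100% = digitonin-killed cells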); conditions: HepG2 viability, 24-48 h, at 10 µM, stronger effect = higher value
[7] = target: L-lactate dehydrogenase (Plasmodium falciparum (isolate CDC / Honduras)) (UniProt Q27743); experiment: PfLDH activity inhibition – cell lysate, 3D7 strain, counter-screen for P. falciparum growth inhibition project (AID 2304);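 note: 0% = vehicle and 100% = reference inhibitor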; conditions: P. falciparum 3D7 crude extract, LDH APAD/NBT absorbance; at 2 µM; stronger effect = higher value
Sequence of L-lactate dehydrogenase (Plasmodium falciparum (isolate CDC / Honduras)) (Q27743 whole entry, looked up): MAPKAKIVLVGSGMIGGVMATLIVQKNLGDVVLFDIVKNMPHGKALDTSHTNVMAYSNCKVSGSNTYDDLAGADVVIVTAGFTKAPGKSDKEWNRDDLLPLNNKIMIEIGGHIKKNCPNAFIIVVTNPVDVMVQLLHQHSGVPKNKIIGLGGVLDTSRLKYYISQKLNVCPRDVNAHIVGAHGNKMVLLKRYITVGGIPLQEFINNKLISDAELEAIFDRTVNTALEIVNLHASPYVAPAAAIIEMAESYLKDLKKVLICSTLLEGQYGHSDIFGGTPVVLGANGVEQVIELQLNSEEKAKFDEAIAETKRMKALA

[8] = inhibition of 3D7 malaria parasite growth – strain 3D7 (AID 2306);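 note: 0% = DMSO wells and 100% = chloroquine plus artemisinin control wells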; conditions: P. falciparum 3D7 erythrocytic growth, LDH absorbance, 72 h; at 2 µM; stronger effect = higher value
[9] = kinase inhibitors altering Pseudomonas killing of worms, whole organism (AID 651566);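 note: tested at 14 µM; sign flipped so higher z means a lower ratio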; conditions: C. elegans killed by P. aeruginosa, survival ratio
[10] = activators of macrophage pro-inflammatory response, cell-based, murine, luminescence (AID 652131); conditions: murine macrophage pro-inflammatory reporter, stronger effect = higher value
[11] = target: Calcium-dependent protein kinase 1 (Plasmodium falciparum (isolate 3D7)) (UniProt P62344); experiment: PfCDPK1 kinase inhibitors, biochemical, TCAMS library (AID 1159585; cut-off not given, nearly all actives have IC50 up to about 0.98 µM;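 note: inhibitors leave more ATP so luminescence rises with inhibition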); conditions: recombinant PfCDPK1, Kinase-Glo ATP depletion luminescence
Sequence of Calcium-dependent protein kinase 1 (Plasmodium falciparum (isolate 3D7)) (P62344 whole entry, looked up): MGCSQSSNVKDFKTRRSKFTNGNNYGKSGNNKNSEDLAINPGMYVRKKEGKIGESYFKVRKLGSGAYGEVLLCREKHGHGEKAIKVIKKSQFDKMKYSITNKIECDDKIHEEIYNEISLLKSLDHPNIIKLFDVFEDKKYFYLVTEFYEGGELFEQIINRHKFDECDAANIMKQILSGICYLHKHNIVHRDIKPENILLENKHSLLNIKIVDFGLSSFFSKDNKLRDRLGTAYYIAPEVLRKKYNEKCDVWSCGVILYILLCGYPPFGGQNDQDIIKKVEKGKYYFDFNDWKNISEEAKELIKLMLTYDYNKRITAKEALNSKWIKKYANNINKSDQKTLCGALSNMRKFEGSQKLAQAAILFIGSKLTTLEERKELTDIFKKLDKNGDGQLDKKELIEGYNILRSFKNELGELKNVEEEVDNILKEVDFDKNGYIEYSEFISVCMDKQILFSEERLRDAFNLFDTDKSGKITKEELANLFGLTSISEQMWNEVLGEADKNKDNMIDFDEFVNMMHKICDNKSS

[12] = target: Plasmodium falciparum protein kinase 6 (PK6, PF3D7_1337100) (UniProt Q8IDW1); experiment: PfPK6 kinase inhibitors, biochemical, TCAMS library (AID 1159586); conditions: recombinant PfPK6, Kinase-Glo ATP depletion luminescence
Sequence of Plasmodium falciparum protein kinase 6 (PK6, PF3D7_1337100) (Q8IDW1 1-305): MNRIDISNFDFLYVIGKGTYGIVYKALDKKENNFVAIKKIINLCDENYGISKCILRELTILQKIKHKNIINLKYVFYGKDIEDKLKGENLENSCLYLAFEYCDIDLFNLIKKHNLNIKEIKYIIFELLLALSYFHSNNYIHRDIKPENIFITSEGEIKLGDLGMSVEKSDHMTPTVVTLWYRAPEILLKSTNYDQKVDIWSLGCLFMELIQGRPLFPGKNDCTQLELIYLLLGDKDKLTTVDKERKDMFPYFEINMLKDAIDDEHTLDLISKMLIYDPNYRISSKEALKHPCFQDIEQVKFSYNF

[13] = target: Protein kinase 7 (PK7), Plasmodium falciparum 3D7 (PF3D7_0213400) (UniProt Q7YTF7); experiment: inhibition of Plasmodium PK7 catalytic activity – biochemical, TCAMS antimalarial set, Kinase-Glo luminescence (AID 1159587); conditions: recombinant PfPK7, Kinase-Glo ATP depletion luminescence
Sequence of Protein kinase 7 (PK7), Plasmodium falciparum 3D7 (PF3D7_0213400) (Q7YTF7 1-343): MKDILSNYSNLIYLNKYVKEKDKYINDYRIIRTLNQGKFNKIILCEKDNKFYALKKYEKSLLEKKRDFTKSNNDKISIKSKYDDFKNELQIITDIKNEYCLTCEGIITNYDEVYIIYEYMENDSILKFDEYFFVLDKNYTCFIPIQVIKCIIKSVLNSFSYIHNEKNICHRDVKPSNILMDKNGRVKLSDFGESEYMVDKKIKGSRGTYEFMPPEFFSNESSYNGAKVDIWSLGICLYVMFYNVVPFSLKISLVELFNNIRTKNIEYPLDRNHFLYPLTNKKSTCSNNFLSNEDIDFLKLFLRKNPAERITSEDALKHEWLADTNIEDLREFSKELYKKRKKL

[14] = target: Calcium-dependent protein kinase 4 (Plasmodium falciparum (isolate 3D7)) (UniProt Q8IBS5); experiment: PfCDPK4 kinase inhibitors, biochemical, TCAMS library (AID 1159588; cut-off not given, nearly all actives have IC50 up to about 0.91 µM); conditions: recombinant PfCDPK4, Kinase-Glo ATP depletion luminescence
Sequence of Calcium-dependent protein kinase 4 (Plasmodium falciparum (isolate 3D7)) (Q8IBS5 whole entry, looked up): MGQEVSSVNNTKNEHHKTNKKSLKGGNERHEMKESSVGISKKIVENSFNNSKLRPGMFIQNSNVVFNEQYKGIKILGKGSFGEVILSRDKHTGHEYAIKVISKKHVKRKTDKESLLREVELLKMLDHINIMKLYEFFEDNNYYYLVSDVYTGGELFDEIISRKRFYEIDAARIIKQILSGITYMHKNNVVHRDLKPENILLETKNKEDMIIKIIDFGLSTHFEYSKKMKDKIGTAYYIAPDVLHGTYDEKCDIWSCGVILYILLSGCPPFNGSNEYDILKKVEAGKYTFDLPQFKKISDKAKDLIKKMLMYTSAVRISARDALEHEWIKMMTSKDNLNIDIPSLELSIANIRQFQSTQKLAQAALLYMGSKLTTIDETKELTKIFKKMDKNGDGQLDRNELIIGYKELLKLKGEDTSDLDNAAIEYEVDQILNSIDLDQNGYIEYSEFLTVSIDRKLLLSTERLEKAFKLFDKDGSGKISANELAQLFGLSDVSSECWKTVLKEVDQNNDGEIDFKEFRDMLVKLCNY

[15] = survival rescue of mitochondrial mutant cells in low glucose, primary screen, MELAS cybrids, Rieske KO mouse fibroblasts, CellTiter-Glo (AID 1508586;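 active = mean z-score across replicates of 1.96 or higher in either the MELAS or the Rieske mutant cell line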;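 note: z relative to plate mean and SD of compound and empty wells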)
[16] = MELAS cybrid survival, CellTiter-Glo 48 h, stronger effect = higher value
[17] = Rieske KO mouse fibroblast survival, CellTiter-Glo 72 h

With Cn1cc(C2=C(c3cccc(Cl)c3)C(=O)NC2=O)c2ccccc21 as the compound, how does the liver cell % of control [1] read?
The liver cell % of control was 109%.

And the parasite % of control [1]?
The parasite % of control was 69.6% (inactive).

And the percent of negative control (+Dex) [2]?
Its percent of negative control (+Dex) is 106% (inactive).

What about the z-score [2] of the same compound?
The z-score was 0.59.

What about the EGFP object count [3] of the same compound?
The EGFP object count was 5.

What about the EGFP/DsRed ratio [3] of the same compound?
Its EGFP/DsRed ratio is 0.137 (inactive).

What about the fraction signal [4] of the same compound?
Its fraction signal is 0.0035 (inactive).

For CS(=O)(=O)CCNCc1ccc(-c2ccc3ncnc(Nc4ccc(OCc5ccccc5)c(Cl)c4)c3c2)o1, which growth inhibition [5] is on record?
Its growth inhibition is 76% (active).

And the inhibition [6]?
Its inhibition is 4% (inactive).

What about the inhibition [7] of the same compound?
The inhibition was -7% (inactive).

What about the growth inhibition [8] of the same compound?
The growth inhibition was 101% (active).

And the liver cell % of control [1]?
The liver cell % of control was 113%.

What about the parasite % of control [1] of the same compound?
The parasite % of control was 73.2% (inactive).

And the percent of negative control (+Dex) [2]?
The percent of negative control (+Dex) was 73.5% (inactive).

What about the z-score [2] of the same compound?
Its z-score is -1.31.

And the z-score [9]?
Its z-score is -0.785 (inactive).

And the z-score [10]?
The z-score was 2.12 (inactive).

What about the fraction signal [4] of the same compound?
Its fraction signal is -0.0085 (inactive).

What about the outcome [11] of the same compound?
The outcome was “inactive”.

What about the outcome [12] of the same compound?
Its outcome is “inactive”.

What about the outcome [13] of the same compound?
Its outcome is “inactive”.

And the outcome [14]?
The outcome was “inactive”.

What about the z-score [15, 16] of the same compound?
The z-score was -0.588 (inactive).

What about the z-score [15, 17] of the same compound?
Its z-score is -0.304.

For COc1cc(Nc2ncc(-c3ccccc3)o2)cc(OC)c1OC, which liver cell % of control [1] is on record?
Its liver cell % of control is 152%.

What about the parasite % of control [1] of the same compound?
Its parasite % of control is 18.6% (inactive).

What about the percent of negative control (+Dex) [2] of the same compound?
Its percent of negative control (+Dex) is 93.5% (inactive).

And the z-score [2]?
The z-score was 0.42.

What about the z-score [9] of the same compound?
Its z-score is 1.53 (inactive).

What about the z-score [10] of the same compound?
Its z-score is -0.164 (inactive).

And the fraction signal [4]?
The fraction signal was -0.0025 (inactive).

And the z-score [15, 16]?
Its z-score is 1.37 (inactive).

And the z-score [15, 17]?
Its z-score is -0.275.

What does the source list for CS(=O)(=O)CCn1c(=O)c(Oc2ccc(F)cc2F)cc2cnc(NC3CCOCC3)nc21?
liver cell % of control [1]: 122%; parasite % of control [1]: 63% (inactive); percent of negative control (+Dex) [2]: 99% (inactive); z-score [2]: 0.47; EGFP object count [3]: 2; EGFP/DsRed ratio [3]: 0.0579 (inactive); fraction signal [4]: 0.0015 (inactive)

For CC(CO)Nc1cc(-c2[nH]c3cccnc3c2-c2ccc(F)cc2)ccn1 (stereo not drawn), which liver cell % of control [1] is on record?
Its liver cell % of control is 124%.

What about the parasite % of control [1] of the same compound?
The parasite % of control was 78.1% (inactive).

What about the percent of negative control (+Dex) [2] of the same compound?
Its percent of negative control (+Dex) is 85.5% (inactive).

What about the z-score [2] of the same compound?
The z-score was -0.435.

What about the EGFP object count [3] of the same compound?
The EGFP object count was 4.5.

And the EGFP/DsRed ratio [3]?
The EGFP/DsRed ratio was 0.0626 (inactive).

And the fraction signal [4]?
The fraction signal was -0.0075 (inactive).

Which results are given for CC(=O)N1CCC(Nc2ncc3cc(Oc4ccc(F)cc4F)c(=O)n(C)c3n2)CC1?
liver cell % of control [1]: 113%; parasite % of control [1]: 81.4% (inactive); percent of negative control (+Dex) [2]: 102% (inactive); z-score [2]: 0.13; EGFP object count [3]: 2; EGFP/DsRed ratio [3]: 0.0142 (inactive); fraction signal [4]: -0.005 (inactive)

For Cn1cc(C2=C(c3cn(CCCCCN)c4ccccc34)C(=O)NC2=O)c2ccccc21, which liver cell % of control [1] is on record?
Its liver cell % of control is 105%.

And the parasite % of control [1]?
The parasite % of control was 35.6% (inactive).

What about the percent of negative control (+Dex) [2] of the same compound?
The percent of negative control (+Dex) was 99.5% (inactive).

What about the z-score [2] of the same compound?
The z-score was 0.77.

And the EGFP object count [3]?
The EGFP object count was 13.5.

And the EGFP/DsRed ratio [3]?
The EGFP/DsRed ratio was 0.639 (inactive).

What about the fraction signal [4] of the same compound?
Its fraction signal is 0.0035 (inactive).

Which liver cell % of control [1] does the source give for O=C1NC(=NC(CO)c2ccccc2)SC1=Cc1ccc2ncccc2c1 (stereo not drawn) here?
Its liver cell % of control is 113% and 90.5%.

And the parasite % of control [1]?
The parasite % of control was 71.9% (inactive) and 55.3% (inactive).

What about the percent of negative control (+Dex) [2] of the same compound?
Its percent of negative control (+Dex) is 102% (inactive) and 96% (inactive).

What about the z-score [2] of the same compound?
The z-score was 0.925 and 0.08.

And the EGFP object count [3]?
The EGFP object count was 4 and 5.5.

What about the EGFP/DsRed ratio [3] of the same compound?
The EGFP/DsRed ratio was 0.088 (inactive) and 0.122 (inactive).

And the fraction signal [4]?
The fraction signal was -0.005 (inactive) and 0.0055 (inactive).

Source: PubChem BioAssay
